The structures appear in SMILES notation. About 150 (12%) of roughly 1,300 compounds were called active. A call without a number means that no potency is given here. Roughly 30% stayed inconclusive and do not appear here. Calls follow the shape of the dose curve; as a rule, active = well fitted cell-killing curve with a large enough effect; inconclusive = small, poorly fitted or top-dose-only effect, or effect the other way; inactive = flat fitted curve, though single readings scatter. For the sample, actives were picked, then their nearest neighbours and some compounds at random.
Potency is read from the fitted curve at half-maximal effect.

The assay is described as follows: qHTS of small molecules that selectively kill Giardia lamblia: Hit Validation in HepG2 cytotox.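 Also: compound exposure lasted overnight at 37 deg C; nearly all actives have a fitted effect of over 55% in size.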 The conditions noted are these: cell viability; Potency: HepG2 cytotoxicity; series mostly up to 38.3 µM. A digest of the protocol: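 HepG2 cells seeded and incubated overnight at 37 deg C, then 23 nL compound added by pintool and incubated overnight at 37 deg C. Viability read as ATP luminescence with ATPLite after 15 min at room temperature.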
Take `NCCCn1c(C(=O)c2cc(Cl)c(N)c(Cl)c2)c2ccccc2[n+]1[O-]`: the Potency entry was “inactive”. Regarding `CC(=O)OCON[N+]([O-])=NC(C)C`, the Potency entry is “inactive”. `Cc1ccc(CN=c2c([N+](=O)[O-])nn(-c3cccc(Cl)c3)n2O)cc1`: the Potency result was “inactive”. Take `O=[N+]([O-])C(/C=C(\Cl)[N+](=O)[O-])=C(N1CCCCC1)N1CCCCC1`: the Potency entry was “inactive”.

For `C=CCn1c(C)cc(C(=O)COc2ccc(C)nc2[N+](=O)[O-])c1C`, the Potency result is “inactive”. Take `CCCC12CN3CC(C)(CN(C1)C3c1ccc([N+](=O)[O-])o1)C2=O` (centres undefined): the Potency result is “inactive”. Take `Cc1ccc(C2=NCCn3c2c2ccc(C(F)(F)F)cc2[n+]3[O-])cc1`: the Potency entry was “inactive”. For `Cc1ccc([C@H]2C(C(=O)O)=CC[C@@H](c3cccc(Cl)c3)N2S(=O)(=O)c2ccc(C)cc2)cc1`, the Potency entry is “inactive”. With `Cc1onc(NC(=O)c2ccc([N+](=O)[O-])o2)c1Br`, the Potency entry is “inactive”.

On to `Nc1nc(F)nc2c1ncn2[C@@H]1O[C@H](CO)[C@@H](O)[C@@H]1O`, for which the Potency result was “inactive”. To `CCc1cc(=O)oc2cc(C)cc(OCC(=O)NC3CCN(Cc4ccccc4)CC3)c12` belongs “inactive”; to `N#C/C(=C\c1ccc(O)c([N+](=O)[O-])c1)C(=O)NCc1ccccc1`, “inactive”; to `Cc1ccc2c(c1)c1nc3ccccc3nc1n2C`, “inactive”. To `Clc1ccc2oc(-c3ccccc3)cc(=NCCCN3CCOCC3)c2c1` belongs “inactive”. The result for `O=C(Nc1nc(-c2cccs2)cs1)c1ccc([N+](=O)[O-])o1` reads 1.85 µM (active). As for `O=[N+]([O-])c1ncccc1Oc1nc(-c2cccnc2)nc2ccccc12`, the Potency result is “inactive”. Turning to `Cc1ncc([N+](=O)[O-])n1CCOC(=O)NC(Nc1ccc(F)cc1)C(Cl)(Cl)Cl` (centres undefined), the Potency entry was “inactive”. The result for `CN(C(=O)CN1CCN(c2ccc([N+](=O)[O-])cn2)CC1)c1ccccc1` reads “inactive”. Turning to `CC(Oc1cccnc1[N+](=O)[O-])C(=O)Nc1ccc(F)cc1` (centres undefined), the Potency entry was “inactive”.

In the case of `COc1ccc(-c2nn(-c3ccccc3)cc2C(=O)N/N=C/c2ccc([N+](=O)[O-])o2)cc1`, the Potency result is “inactive”. With `O=[N+]([O-])c1cccc(-n2nnnc2CNCc2ccccc2)c1`, the Potency result was “inactive”. For the compound `COC(=O)N/N=C/c1ccc([N+](=O)[O-])s1`, the Potency result was “inactive”. Consider `OC(COc1cccc2ccccc12)CN1CCN(c2ccc(Cl)cc2)CC1` (centres undefined), for which the Potency result is “inactive”.

As to `c1ccc(-c2nc(-c3cnc4ccccc4n3)cs2)cc1`, the Potency result is “inactive”.

For the compound `CCN(CC(=O)NCc1cccs1)C(=O)c1ccc([N+](=O)[O-])o1`, the Potency entry is “inactive”. The result for `Cc1cnc([N+](=O)[O-])n1CCOC(=O)NC(=O)c1c(F)cccc1F` reads “inactive”; that for `Cc1ccc(OCC(=O)Nc2nc(C)c(Cl)cc2Cl)c([N+](=O)[O-])n1`, “inactive”; that for `CCN(CC)CCCNc1nc2ccccc2c2[nH]c3ccc(OC)cc3c12`, 2.61 µM (active). The result for `COc1ccccc1-c1nnc(C2CCN(S(=O)(=O)c3cccc([N+](=O)[O-])c3)CC2)o1` reads “inactive”; that for `O=c1[nH]cnc2ccc([N+](=O)[O-])cc12`, “inactive”; that for `COc1cc(NC(=O)c2ccc([N+](=O)[O-])o2)ccc1NC(=O)c1cccs1`, 14.7 µM (active).

With `CC(=O)N(/N=C/c1ccc([N+](=O)[O-])o1)c1nc2ccccc2c(=O)n1-c1ccccc1`, the Potency result is “inactive”.

Turning to `O=C(Nc1cccc(Cl)c1N1CCOCC1)c1ccc([N+](=O)[O-])o1`, the Potency entry was “inactive”.

In the case of `COc1ccc(-c2nc3c(=O)n(C)c(=O)nc-3n(C)n2)cc1`, the Potency is 1.85 µM (active). Take `CCN1/C(=C\c2ccc3ccccc3[n+]2CC)Sc2cc(C)ccc21`: the Potency was 4.65 µM (active). In the case of `Cc1ccc(OCC(=O)c2cc(C)n(-c3ccccc3)c2C)c([N+](=O)[O-])n1`, the Potency entry is “inactive”.

For the compound `O=[N+]([O-])c1cc(S(=O)(=O)N2CCCC2)ccc1N/N=C/c1ccncc1`, the Potency result was “inactive”. Take `CNN/C(N=Cc1ccc([N+](=O)[O-])s1)=N\S(=O)(=O)c1cc(C)c(Cl)cc1SCc1ccccc1`: the Potency entry was “inactive”. To `CN(C)c1cc(NC(=O)CNC(C)(C)CC(C)(C)C)c2ccccc2n1` belongs “inactive”; to `O=C(Nc1ccc(Cl)cn1)c1ccccc1[N+](=O)[O-]`, “inactive”. Take `O=[N+]([O-])c1cc(C(F)(F)F)ccc1Oc1cccnc1[N+](=O)[O-]`: the Potency entry is “inactive”. The result for `Cc1ccc(CNC(=O)c2ccc([N+](=O)[O-])o2)cc1` reads “inactive”. As to `COc1ccc2oc(=Nc3ccccc3)c(-c3nc4ccccc4[nH]3)cc2c1`, the Potency was 7.36 µM (active). The result for `Cc1cnc(N=Nc2ccccc2)[nH]1` reads “inactive”; that for `CC(=O)c1c(COC(=O)c2ccc(F)cc2)nc2ccccc2[n+]1[O-]`, “inactive”; that for `CCOc1cc(C=O)ccc1OCCn1c([N+](=O)[O-])cnc1C`, “inactive”. To `CC(C)(C)[C@H](N)C(=O)N[C@H]1CCC2C3CC=C4C[C@@H](O)CC[C@]4(C)C3CC[C@@]21C` (some centres undefined) belongs 2.33 µM (active). The result for `Cc1ccc(CN=c2c([N+](=O)[O-])nn(-c3ccc4c(c3)OCCO4)n2O)cc1` reads “inactive”.

Regarding `COc1ccc(C(=S)NC2CCCCC2)cc1`, the Potency result is “inactive”. To `CN(C(=O)CSc1nc2ccccc2c(=O)n1-c1ccc(F)cc1)C1CCS(=O)(=O)C1` (centres undefined) belongs “inactive”; to `COCCn1c(C)cc(C(=O)COc2cccnc2[N+](=O)[O-])c1C`, “inactive”; to `Cc1cccc(-n2ncc3c(N4CCCC4)ncnc32)c1`, 2.07 µM (active).

With `Cc1cccnc1NC(=O)c1ccc([N+](=O)[O-])o1`, the Potency result was “inactive”. With `CC(C)(C)C(=O)N1CCN(c2ccc(NC(=O)c3ccc([N+](=O)[O-])o3)cc2)CC1`, the Potency is 6.56 µM (active). The result for `COc1ccc(NC(=O)c2ccc([N+](=O)[O-])o2)cc1` reads 3.69 µM (active). For `CCOC(=O)Cc1csc(SCC(=O)NC2CCCCC2)n1`, the Potency result was “inactive”. As to `O=[N+]([O-])c1ccc(/C=N/Nc2nc(N3CCCC3)nc(N3CCCC3)n2)o1`, the Potency result was “inactive”.

On to `O=C(NCC1CCCO1)c1ccc([N+](=O)[O-])o1` (centres undefined), for which the Potency result is “inactive”. The result for `Cc1ccc(OCc2ccc([N+](=O)[O-])cc2)c([N+](=O)[O-])n1` reads “inactive”; that for `CS(=O)(=O)N1CCN(c2ccc([N+](=O)[O-])c3cccnc23)CC1`, “inactive”; that for `O=C(Nc1nnc(C23CC4CC(CC(C4)C2)C3)s1)c1ccco1`, “inactive”. The result for `O=c1c(-c2ccc(F)cc2)coc2cc(O)ccc12` reads “inactive”; that for `Cc1nc2cc(NC(=O)c3ccc([N+](=O)[O-])s3)ccc2s1`, “inactive”. Turning to `C(=C\c1nc2ccccc2s1)/c1ccc2c(c1)OCO2`, the Potency is 2.07 µM (active). The result for `O=C1/C(=C/c2ccncc2)CCC/C1=C\c1ccncc1` reads 4.14 µM (active); that for `O=C(COc1cccnc1[N+](=O)[O-])NCc1ccc(F)cc1`, “inactive”; that for `COC(=O)Nc1nc2ccc(SC(C)C)cc2[nH]1`, “inactive”. To `CCOC(=O)C1=C(C)N=c2s/c(=C\c3ccc(O)c([N+](=O)[O-])c3)c(=O)n2C1c1ccccc1OC` (centres undefined) belongs “inactive”; to `c1csc(-c2ccc(N3CCOCC3)nn2)c1`, 6.56 µM (active); to `Cc1ncc([N+](=O)[O-])n1CCOC(=O)c1ccccc1`, “inactive”. On to `Cc1cc2nc(-c3ccc[nH]c3=O)[nH]c2cc1C`, for which the Potency is 2.33 µM (active). To `O=c1c2c(-c3ccccc3)csc2ncn1/N=C/c1ccc(O)c([N+](=O)[O-])c1` belongs “inactive”; to `Cc1ccc(OCC(=O)Nc2ccc(C)c(F)c2)c([N+](=O)[O-])n1`, “inactive”.

In the case of `NC(=O)CCn1c(C(=O)c2cccc([N+](=O)[O-])c2)c2ccccc2[n+]1[O-]`, the Potency result was “inactive”. For `COc1cccc2sc(N3CCN(C(=O)c4ccc([N+](=O)[O-])o4)CC3)nc12`, the Potency result was “inactive”. As to `Cc1[nH]n(C2=NCCS2)c(=O)c1N=Nc1cccc(C(F)(F)F)c1`, the Potency is 4.65 µM (active). For `COc1ccc(NC(C)C(=O)N/N=C/c2ccc([N+](=O)[O-])s2)cc1` (centres undefined), the Potency entry was “inactive”.

Turning to `O=C(CSc1nnc(NC(=O)c2c(F)cccc2F)s1)Nc1ccc(F)cc1`, the Potency entry was “inactive”. As for `Cc1ccccc1N1CCN(Cc2ccc([N+](=O)[O-])o2)CC1`, the Potency entry is “inactive”. To `NC(=O)c1c(NC(=O)c2ccc([N+](=O)[O-])o2)sc2c1CCCC2` belongs 11.7 µM (active); to `OCCSc1nc(-c2ccccc2)nc2ccc(F)cc12`, “inactive”; to `COc1ccc(-n2nc([N+](=O)[O-])c(=NCCC3=CCCCC3)n2O)cc1`, “inactive”. Regarding `CCOC(=O)N/N=C\c1ccc([N+](=O)[O-])s1`, the Potency entry was “inactive”. The result for `CC(=O)N1CCN(c2ccc(NC(=O)c3ccc([N+](=O)[O-])o3)cc2Cl)CC1` reads 9.27 µM (active); that for `Brc1ccc(CNc2nc3ccccc3n2CCN2CCCCC2)cc1`, “inactive”; that for `O=C(O)C=C(Br)Br`, “inactive”. To `Cc1c(Cl)cccc1N=c1c([N+](=O)[O-])nn(-c2ccccc2)n1O` belongs “inactive”; to `O=[N+]([O-])c1ccc(CSc2nnc(-c3cnccn3)o2)cc1`, “inactive”. As to `CN(C)CCCn1cnc2c(c1=N)C(c1ccccc1)c1ccc3ccccc3c1O2` (centres undefined), the Potency is 2.07 µM (active). To `O=C(Nc1ncc([N+](=O)[O-])s1)c1cccc([N+](=O)[O-])c1` belongs 3.29 µM (active); to `C=CCn1c(C)cc(C(=O)COC(=O)c2n[nH]c(=O)c3ccccc23)c1C`, “inactive”; to `CCOC(=O)Cn1c(=NC(=O)c2ccc([N+](=O)[O-])s2)sc2ccccc21`, “inactive”. For `Cc1cccc(N2CCN(C(=S)Nc3ccc4nc(N5CCN(C)CC5)cc(C)c4c3)CC2)c1C`, the Potency is 4.65 µM (active).

Take `O=[N+]([O-])c1cccc(S(=O)(=O)c2ccc(NCCOCCO)c([N+](=O)[O-])c2)c1`: the Potency result is “inactive”. To `COc1ccc(C(=O)N(Cc2ccccc2)c2cccc(C)c2)cc1` belongs “inactive”. To `Cc1onc(-c2ccccc2)c1C(=O)N/N=C/c1ccc([N+](=O)[O-])c(O)c1` belongs “inactive”; to `Cc1cnc([N+](=O)[O-])n1CCOC(=O)NC(=O)c1ccc(C(F)(F)F)cc1`, “inactive”. As to `Cc1onc(-c2ccccc2)c1C(=O)N(Cc1ccccc1)C(C)C`, the Potency result is “inactive”.

For the compound `CN(C(=O)c1ccc(F)c(S(=O)(=O)N2CCOCC2)c1)C1CCCCC1`, the Potency result is “inactive”.

Values taken from PubChem BioAssay AID588382 (National Center for Advancing Translational Sciences (NCATS), 2011).
